# From publication PMC7862700, “An all-to-all approach to the identification of sequence-specific readers for epigenetic DNA modifications on cytosine”
# Assays:
# Assay in all cases: DAPPL (digital affinity profiling via proximity ligation, sequencing); 10 mM Tris-HCl pH 7.5, 50 mM NaCl, 1 mM DTT, 4% glycerol, room temperature, 30 min; GST-TFs on glutathione beads, 16-mer random dsDNA library, 0.1% formaldehyde crosslink after washing; high values mean tight binding
# FLI1 = biological target: T1, FLI1 (Homo sapiens, UniProt Q01543 1-452); settings: protein: recombinant; tags: N-terminal GST; dsDNA, one strand shown
# T1 sequence: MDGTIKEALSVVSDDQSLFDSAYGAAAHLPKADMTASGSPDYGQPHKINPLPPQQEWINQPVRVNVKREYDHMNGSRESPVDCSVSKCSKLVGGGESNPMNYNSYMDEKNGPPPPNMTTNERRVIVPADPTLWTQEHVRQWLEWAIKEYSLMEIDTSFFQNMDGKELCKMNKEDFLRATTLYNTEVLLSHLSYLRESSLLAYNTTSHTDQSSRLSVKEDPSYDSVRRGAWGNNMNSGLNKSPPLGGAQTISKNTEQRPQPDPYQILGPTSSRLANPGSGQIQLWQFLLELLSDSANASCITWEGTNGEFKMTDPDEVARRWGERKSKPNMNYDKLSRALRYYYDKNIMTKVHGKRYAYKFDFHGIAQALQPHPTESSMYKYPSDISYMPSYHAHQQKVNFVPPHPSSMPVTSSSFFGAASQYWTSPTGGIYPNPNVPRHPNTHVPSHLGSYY
# In short: (§1)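 A tag-only sample was pooled with DNA-barcoded human transcription factors that had been expressed in yeast as GST fusions and captured on glutathione beads. The pools were incubated for 30 min at room temperature with 200 nmole of a random double-stranded 16-mer DNA library in Tris/NaCl/DTT/glycerol buffer, then washed, crosslinked with 0.1% formaldehyde, proximity-ligated (BsaI/T4 ligase, 1 h, 37 °C), PCR-amplified and sequenced on an Illumina NextSeq500. Binding signal is each hexamer's read frequency for a factor divided by its frequency for the tag-only sample.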
# ELK1 = biological target: T2, ELK1 (Homo sapiens, UniProt P19419 1-428); settings: protein: recombinant; tags: N-terminal GST; dsDNA, one strand shown
# T2 sequence: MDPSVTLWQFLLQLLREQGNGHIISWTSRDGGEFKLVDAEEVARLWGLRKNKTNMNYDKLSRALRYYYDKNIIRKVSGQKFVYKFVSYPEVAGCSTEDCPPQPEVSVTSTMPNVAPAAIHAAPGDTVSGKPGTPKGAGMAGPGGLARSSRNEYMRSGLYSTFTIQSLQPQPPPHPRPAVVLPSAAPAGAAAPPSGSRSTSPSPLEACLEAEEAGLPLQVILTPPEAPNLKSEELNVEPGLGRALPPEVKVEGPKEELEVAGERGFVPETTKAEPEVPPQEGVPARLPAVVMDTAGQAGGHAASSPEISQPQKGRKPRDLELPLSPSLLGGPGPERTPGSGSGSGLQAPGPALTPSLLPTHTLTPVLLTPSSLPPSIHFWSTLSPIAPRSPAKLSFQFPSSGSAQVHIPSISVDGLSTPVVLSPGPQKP
# In short: as §1
# GABPA = biological target: T3, GABPA (Homo sapiens, UniProt Q06546 1-454); settings: protein: recombinant; tags: N-terminal GST; dsDNA, one strand shown
# T3 sequence: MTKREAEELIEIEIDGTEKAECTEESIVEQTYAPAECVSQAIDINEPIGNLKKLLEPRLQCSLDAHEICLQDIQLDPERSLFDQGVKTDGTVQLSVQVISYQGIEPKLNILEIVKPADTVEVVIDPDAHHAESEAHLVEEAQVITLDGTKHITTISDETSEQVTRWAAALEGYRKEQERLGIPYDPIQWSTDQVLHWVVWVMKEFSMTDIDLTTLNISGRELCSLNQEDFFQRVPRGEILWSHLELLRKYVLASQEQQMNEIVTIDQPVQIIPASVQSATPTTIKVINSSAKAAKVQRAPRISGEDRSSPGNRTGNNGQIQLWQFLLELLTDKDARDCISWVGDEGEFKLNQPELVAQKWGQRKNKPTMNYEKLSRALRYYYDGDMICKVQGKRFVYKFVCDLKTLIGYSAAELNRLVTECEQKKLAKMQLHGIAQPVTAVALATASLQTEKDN
# In short: as §1
# ERG = biological target: T4, ERG (Homo sapiens, UniProt P11308 1-479); settings: protein: recombinant; tags: N-terminal GST; dsDNA, one strand shown
# T4 sequence: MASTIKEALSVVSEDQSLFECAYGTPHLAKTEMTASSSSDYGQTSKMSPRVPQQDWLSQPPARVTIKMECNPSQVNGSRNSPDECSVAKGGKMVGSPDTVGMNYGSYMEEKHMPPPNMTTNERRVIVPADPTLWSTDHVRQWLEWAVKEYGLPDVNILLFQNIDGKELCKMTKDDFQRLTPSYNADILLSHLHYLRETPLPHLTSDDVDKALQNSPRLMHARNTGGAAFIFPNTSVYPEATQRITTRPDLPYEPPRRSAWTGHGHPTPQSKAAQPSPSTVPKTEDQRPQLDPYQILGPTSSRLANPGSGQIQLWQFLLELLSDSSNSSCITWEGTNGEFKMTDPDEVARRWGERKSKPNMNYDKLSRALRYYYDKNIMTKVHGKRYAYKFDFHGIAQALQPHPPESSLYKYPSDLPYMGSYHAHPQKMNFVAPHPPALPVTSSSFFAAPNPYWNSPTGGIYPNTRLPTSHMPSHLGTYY
# In short: as §1
# ELF1 = ELF1 (Homo sapiens, UniProt P32519 1-619); settings: protein: recombinant; tags: N-terminal GST; dsDNA, one strand shown
# In short: as §1
# EHF = biological target: T5, EHF (Homo sapiens, UniProt Q9NZC4 1-300); settings: protein: recombinant; tags: N-terminal GST; dsDNA, one strand shown
# T5 sequence: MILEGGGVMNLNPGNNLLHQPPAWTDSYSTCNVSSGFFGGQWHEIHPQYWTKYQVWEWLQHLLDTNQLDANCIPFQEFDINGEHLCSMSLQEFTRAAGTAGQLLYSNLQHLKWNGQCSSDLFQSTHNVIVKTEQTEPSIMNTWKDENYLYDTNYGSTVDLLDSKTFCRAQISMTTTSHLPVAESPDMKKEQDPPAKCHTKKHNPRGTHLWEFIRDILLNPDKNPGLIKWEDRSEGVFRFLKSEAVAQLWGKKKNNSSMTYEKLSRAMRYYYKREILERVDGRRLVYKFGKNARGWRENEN
# In short: as §1
# SPI1 = SPI1 (Homo sapiens, UniProt P17947 1-270); settings: protein: recombinant; tags: N-terminal GST; dsDNA, one strand shown
# In short: as §1
# SPIB = SPIB (Homo sapiens, UniProt Q01892 1-262); settings: protein: recombinant; tags: N-terminal GST; dsDNA, one strand shown
# In short: as §1
# ELK3 = biological target: T6, ELK3 (Homo sapiens, UniProt P41970 1-407); settings: protein: recombinant; tags: N-terminal GST; dsDNA, one strand shown
# T6 sequence: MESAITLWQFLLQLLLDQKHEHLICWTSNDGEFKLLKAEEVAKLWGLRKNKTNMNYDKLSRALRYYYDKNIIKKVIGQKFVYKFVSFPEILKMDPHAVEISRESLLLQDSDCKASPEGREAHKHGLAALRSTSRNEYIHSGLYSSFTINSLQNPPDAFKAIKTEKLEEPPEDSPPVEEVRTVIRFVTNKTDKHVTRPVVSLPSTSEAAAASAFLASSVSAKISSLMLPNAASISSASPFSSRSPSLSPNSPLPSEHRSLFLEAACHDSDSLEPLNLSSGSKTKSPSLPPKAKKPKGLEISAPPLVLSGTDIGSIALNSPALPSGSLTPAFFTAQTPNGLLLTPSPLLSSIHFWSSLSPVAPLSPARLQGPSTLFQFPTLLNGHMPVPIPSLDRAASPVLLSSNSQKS
# In short: as §1
# FEV = biological target: T7, FEV (Homo sapiens, UniProt Q99581 1-238); settings: protein: recombinant; tags: N-terminal GST; dsDNA, one strand shown
# T7 sequence: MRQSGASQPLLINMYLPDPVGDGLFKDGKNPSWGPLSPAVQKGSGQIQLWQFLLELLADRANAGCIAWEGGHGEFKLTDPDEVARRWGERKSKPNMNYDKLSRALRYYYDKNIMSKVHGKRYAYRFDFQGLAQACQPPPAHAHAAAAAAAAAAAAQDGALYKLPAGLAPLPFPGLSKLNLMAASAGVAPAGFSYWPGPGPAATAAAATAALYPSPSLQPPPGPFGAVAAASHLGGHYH
# In short: as §1
# ETV5 = ETV5 (Homo sapiens, UniProt P41161 1-510); settings: protein: recombinant; tags: N-terminal GST; dsDNA, one strand shown
# In short: as §1
# HSF1 = HSF1 (Homo sapiens, UniProt Q00613 1-529); settings: protein: recombinant; tags: N-terminal GST; chain copies: 3; dsDNA, one strand shown
# In short: as §1
# SPIC = biological target: T8, SPIC (Homo sapiens, UniProt Q8N5J4 1-248); settings: protein: recombinant; tags: N-terminal GST; dsDNA, one strand shown
# T8 sequence: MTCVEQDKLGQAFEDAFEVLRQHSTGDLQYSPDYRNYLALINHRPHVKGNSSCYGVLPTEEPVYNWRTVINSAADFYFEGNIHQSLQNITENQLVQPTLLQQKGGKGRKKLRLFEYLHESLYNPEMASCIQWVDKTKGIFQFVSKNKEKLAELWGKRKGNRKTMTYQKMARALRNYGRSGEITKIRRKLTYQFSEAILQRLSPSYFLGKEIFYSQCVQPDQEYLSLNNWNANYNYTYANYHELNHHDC
# In short: as §1
# ELF4 = ELF4 (Homo sapiens, UniProt Q99607 1-663); settings: protein: recombinant; tags: N-terminal GST; dsDNA, one strand shown
# In short: as §1
# ELK4 = biological target: T9, ELK4 (Homo sapiens, UniProt P28324-2 1-405); settings: protein: recombinant; tags: N-terminal GST; dsDNA, one strand shown
# T9 sequence: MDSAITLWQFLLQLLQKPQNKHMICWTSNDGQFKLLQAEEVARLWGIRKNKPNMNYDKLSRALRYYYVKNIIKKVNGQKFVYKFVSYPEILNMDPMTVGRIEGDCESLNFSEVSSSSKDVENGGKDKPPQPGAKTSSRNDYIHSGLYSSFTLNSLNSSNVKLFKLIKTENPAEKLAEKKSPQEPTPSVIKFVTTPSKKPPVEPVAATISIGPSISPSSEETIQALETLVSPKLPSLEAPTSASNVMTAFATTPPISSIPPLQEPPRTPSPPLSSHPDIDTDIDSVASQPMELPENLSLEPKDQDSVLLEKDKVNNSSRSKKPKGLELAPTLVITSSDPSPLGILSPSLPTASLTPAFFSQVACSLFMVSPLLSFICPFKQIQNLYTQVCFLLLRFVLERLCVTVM
# In short: as §1
# ETV2 = biological target: T10, ETV2 (Homo sapiens, UniProt O00321 1-342); settings: protein: recombinant; tags: N-terminal GST; dsDNA, one strand shown
# T10 sequence: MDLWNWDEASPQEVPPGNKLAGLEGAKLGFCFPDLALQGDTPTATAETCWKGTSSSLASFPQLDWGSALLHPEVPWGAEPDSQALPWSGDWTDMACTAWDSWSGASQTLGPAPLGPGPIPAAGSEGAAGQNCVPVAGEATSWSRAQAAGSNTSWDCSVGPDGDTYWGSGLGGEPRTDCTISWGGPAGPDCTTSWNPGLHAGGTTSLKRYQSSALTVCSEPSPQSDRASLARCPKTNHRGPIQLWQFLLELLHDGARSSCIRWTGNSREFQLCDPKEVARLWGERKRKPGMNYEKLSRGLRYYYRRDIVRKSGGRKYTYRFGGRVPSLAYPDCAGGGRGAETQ
# In short: as §1
# ELF3 = biological target: T11, ELF3 (Homo sapiens, UniProt P78545 1-371); settings: protein: recombinant; tags: N-terminal GST; dsDNA, one strand shown
# T11 sequence: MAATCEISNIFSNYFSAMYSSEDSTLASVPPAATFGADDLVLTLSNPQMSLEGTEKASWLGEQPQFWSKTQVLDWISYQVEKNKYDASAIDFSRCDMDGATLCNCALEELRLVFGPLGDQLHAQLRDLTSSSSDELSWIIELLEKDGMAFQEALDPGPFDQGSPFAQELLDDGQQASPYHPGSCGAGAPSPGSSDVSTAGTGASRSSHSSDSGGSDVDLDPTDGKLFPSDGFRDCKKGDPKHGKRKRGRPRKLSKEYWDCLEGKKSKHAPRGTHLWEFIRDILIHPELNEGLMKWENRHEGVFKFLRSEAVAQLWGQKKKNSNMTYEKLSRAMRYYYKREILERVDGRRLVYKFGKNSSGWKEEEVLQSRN
# In short: as §1
# CRX = CRX (Homo sapiens, UniProt O43186 1-299); settings: protein: recombinant; tags: N-terminal GST; dsDNA, one strand shown
# In short: as §1
# ETV1 = ETV1 (Homo sapiens, UniProt P50549 1-477); settings: protein: recombinant; tags: N-terminal GST; dsDNA, one strand shown
# In short: as §1
# Sequence of ELF4 (Q99607 whole entry): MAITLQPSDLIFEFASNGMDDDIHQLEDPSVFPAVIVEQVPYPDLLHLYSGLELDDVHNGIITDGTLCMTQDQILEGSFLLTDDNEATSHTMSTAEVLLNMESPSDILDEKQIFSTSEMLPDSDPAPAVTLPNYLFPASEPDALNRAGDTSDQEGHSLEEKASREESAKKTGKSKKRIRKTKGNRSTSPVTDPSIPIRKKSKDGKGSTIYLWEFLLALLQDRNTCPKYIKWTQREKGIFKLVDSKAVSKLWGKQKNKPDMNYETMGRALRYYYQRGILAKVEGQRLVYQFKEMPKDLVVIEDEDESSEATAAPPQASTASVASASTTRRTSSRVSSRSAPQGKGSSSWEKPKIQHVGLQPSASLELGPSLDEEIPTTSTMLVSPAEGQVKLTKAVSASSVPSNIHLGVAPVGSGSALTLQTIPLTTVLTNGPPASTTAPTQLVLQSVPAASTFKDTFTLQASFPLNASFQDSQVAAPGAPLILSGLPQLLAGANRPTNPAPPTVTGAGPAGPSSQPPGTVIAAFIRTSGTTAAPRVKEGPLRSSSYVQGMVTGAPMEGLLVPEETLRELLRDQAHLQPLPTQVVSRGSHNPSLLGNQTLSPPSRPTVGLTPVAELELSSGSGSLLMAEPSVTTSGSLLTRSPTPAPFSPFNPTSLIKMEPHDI
# Sequence of ETV5 (P41161 whole entry): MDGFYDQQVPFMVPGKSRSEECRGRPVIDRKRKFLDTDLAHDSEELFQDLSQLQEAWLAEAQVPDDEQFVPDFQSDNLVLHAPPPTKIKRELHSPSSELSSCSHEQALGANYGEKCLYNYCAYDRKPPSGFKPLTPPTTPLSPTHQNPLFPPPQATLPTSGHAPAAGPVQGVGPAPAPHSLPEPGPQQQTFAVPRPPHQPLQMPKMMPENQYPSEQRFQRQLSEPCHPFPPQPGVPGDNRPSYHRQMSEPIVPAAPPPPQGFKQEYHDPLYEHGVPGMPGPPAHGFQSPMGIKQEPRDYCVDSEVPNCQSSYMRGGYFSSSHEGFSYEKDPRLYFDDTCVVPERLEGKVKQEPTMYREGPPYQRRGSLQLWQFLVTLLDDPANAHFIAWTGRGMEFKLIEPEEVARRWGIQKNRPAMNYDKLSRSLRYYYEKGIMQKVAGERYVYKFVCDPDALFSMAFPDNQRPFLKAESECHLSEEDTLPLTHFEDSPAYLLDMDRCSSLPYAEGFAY
# Sequence of HSF1 (Q00613 whole entry): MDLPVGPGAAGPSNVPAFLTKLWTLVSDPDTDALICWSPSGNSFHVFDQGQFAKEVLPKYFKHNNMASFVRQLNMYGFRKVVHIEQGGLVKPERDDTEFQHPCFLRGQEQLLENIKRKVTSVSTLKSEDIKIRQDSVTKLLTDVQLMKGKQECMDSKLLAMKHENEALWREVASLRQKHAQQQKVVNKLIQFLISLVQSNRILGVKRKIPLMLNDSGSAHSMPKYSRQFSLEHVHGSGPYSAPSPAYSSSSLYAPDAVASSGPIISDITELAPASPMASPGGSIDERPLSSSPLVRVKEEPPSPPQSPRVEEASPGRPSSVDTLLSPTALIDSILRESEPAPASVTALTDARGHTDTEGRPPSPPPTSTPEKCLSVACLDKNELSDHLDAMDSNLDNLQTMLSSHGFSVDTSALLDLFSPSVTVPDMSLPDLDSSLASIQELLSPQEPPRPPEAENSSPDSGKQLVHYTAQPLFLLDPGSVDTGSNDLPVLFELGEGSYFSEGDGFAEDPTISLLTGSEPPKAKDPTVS
# Sequence of ETV1 (P50549 whole entry): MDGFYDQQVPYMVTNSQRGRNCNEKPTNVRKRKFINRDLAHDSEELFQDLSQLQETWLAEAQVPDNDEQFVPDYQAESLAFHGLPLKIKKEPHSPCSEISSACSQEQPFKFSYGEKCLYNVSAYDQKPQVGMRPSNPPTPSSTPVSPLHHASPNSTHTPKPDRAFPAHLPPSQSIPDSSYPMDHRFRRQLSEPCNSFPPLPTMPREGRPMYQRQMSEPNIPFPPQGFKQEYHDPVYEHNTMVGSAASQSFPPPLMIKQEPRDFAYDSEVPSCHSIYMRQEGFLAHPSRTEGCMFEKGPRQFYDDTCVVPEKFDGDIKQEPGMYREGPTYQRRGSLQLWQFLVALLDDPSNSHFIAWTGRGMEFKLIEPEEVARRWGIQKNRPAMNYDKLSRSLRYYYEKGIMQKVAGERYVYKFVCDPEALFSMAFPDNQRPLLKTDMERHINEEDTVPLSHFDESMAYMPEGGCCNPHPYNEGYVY
# Sequence of SPIB (Q01892 whole entry): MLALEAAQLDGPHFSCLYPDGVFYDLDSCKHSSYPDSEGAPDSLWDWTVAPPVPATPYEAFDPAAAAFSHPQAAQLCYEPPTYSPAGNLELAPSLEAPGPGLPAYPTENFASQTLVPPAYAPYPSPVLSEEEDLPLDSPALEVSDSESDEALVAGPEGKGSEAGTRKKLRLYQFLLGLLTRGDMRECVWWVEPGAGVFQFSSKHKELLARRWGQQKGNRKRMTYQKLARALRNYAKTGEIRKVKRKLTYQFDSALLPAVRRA
# Sequence of CRX (O43186 whole entry): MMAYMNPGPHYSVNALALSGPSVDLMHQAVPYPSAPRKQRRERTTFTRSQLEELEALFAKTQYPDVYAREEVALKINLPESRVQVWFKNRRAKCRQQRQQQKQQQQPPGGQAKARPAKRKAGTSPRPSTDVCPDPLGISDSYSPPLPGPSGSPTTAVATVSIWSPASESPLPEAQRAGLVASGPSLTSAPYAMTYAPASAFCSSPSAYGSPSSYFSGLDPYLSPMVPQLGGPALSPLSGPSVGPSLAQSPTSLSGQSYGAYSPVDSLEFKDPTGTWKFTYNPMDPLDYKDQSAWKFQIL
# Sequence of ELF1 (P32519 whole entry): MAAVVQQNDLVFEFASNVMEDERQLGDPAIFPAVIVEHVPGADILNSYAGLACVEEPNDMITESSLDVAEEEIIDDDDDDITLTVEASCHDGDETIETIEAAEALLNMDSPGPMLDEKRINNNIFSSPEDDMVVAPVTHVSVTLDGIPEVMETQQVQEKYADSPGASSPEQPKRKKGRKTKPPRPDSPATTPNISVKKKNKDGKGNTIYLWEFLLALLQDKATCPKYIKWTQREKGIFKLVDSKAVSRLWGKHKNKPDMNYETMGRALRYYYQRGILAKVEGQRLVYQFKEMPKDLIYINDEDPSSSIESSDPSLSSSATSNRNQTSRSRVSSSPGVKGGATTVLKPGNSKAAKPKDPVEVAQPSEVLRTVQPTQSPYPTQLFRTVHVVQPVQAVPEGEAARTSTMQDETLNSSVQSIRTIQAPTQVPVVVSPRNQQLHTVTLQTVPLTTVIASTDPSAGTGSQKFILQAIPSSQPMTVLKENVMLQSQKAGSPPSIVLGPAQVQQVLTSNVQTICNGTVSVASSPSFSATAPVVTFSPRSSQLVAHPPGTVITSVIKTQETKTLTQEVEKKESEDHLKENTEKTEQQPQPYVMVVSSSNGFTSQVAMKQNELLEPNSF
sequence,measurement,setting,value
ACAATA,binding signal,FLI1,"1.13 fold enrichment (6-mer frequency, TF over GST control)"
same,binding signal,ELK1,"1.12 fold enrichment (6-mer frequency, TF over GST control)"
same,binding signal,GABPA,"1.29 fold enrichment (6-mer frequency, TF over GST control)"
same,binding signal,ERG,"1.13 fold enrichment (6-mer frequency, TF over GST control)"
same,binding signal,ELF1,"1.1 fold enrichment (6-mer frequency, TF over GST control)"
same,binding signal,EHF,"1.16 fold enrichment (6-mer frequency, TF over GST control)"
same,binding signal,SPI1,"1.16 fold enrichment (6-mer frequency, TF over GST control)"
same,binding signal,SPIB,"1.2 fold enrichment (6-mer frequency, TF over GST control)"
same,binding signal,ELK3,"1.23 fold enrichment (6-mer frequency, TF over GST control)"
same,binding signal,FEV,"1.13 fold enrichment (6-mer frequency, TF over GST control)"
same,binding signal,ETV5,"1.15 fold enrichment (6-mer frequency, TF over GST control)"
same,binding signal,HSF1,"1.16 fold enrichment (6-mer frequency, TF over GST control)"
same,binding signal,SPIC,"1.12 fold enrichment (6-mer frequency, TF over GST control)"
same,binding signal,ELF4,"1.16 fold enrichment (6-mer frequency, TF over GST control)"
same,binding signal,ELK4,"1.22 fold enrichment (6-mer frequency, TF over GST control)"
same,binding signal,ETV2,"1.2 fold enrichment (6-mer frequency, TF over GST control)"
same,binding signal,ELF3,"1.33 fold enrichment (6-mer frequency, TF over GST control)"
same,binding signal,CRX,"1.19 fold enrichment (6-mer frequency, TF over GST control)"
same,binding signal,ETV1,"1.13 fold enrichment (6-mer frequency, TF over GST control)"
